In PubChem BioAssay (NCI) one finds growth data, which are given here for 40 molecules.

Structures are written as SMILES. The panel holds about 83,000 compounds, 20% with a hit somewhere; the sample as a whole holds those more often.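 Plates (96-well) were seeded with cells, treated with compound at one concentration, and incubated for 48 hours before percent growth was determined.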 Unmarked numbers belong to inactive results. Active and inactive are the calls of the source. How the source made its calls: active means growth percent below 10; inactive means the rest.

In the test the test system is EKVX NSCLC. Description: NCI-60 one-dose screen, 48 h (100 = growth as untreated, 0 = no growth, -100 = all killed). Particulars: 10 µM unless noted.
With `COCCOc1ccc2ncc(C#Cc3cncc(C(=O)Nc4ccc(CN5CCN(C)CC5)c(C(F)(F)F)c4)c3)n2n1`, the growth was 33.6%.
Turning to `CCOC(=O)c1c(N)c(C#N)cn1Cc1ccc(Cl)cc1Cl`, the growth was 81.8%.
Then `Cc1ccc(Nc2nc(SC(C)C)nc(-c3ccccc3)c2C#N)cc1`, with 81.7%; and `O=C(CSc1nc2ccccc2c(=O)n1-c1ccc(Cl)c(Cl)c1)Nc1ccc(S(=O)(=O)Nc2ccc(Cl)nn2)cc1`, with 94.5%.
Then `N#Cc1cnc2ccc(-c3cnc4n[nH]nc4c3)cc2c1N1CCc2cc(F)c(Cl)cc21`, with 3.17% (active).
As to `CNC(=O)Nc1ccc(Nc2cc(-c3ccc(-n4cccn4)cc3)[nH]n2)c(C)c1`, the growth was 109%.
Then `CN1CCN(Cc2ccc(NC(=O)c3cncc(C#Cc4cnc5ccc(N)nn45)c3)cc2C(F)(F)F)CC1`, with 37.1%.
The result for `Cc1cc(=O)oc2cc(OCCCOc3ccc(/C=C/C(=O)Nc4ccc(Br)cc4)cc3)ccc12` reads 91.6%; that for `C/C(CC1(O)C(=O)Nc2ccccc21)=N\O` (stereo not given), 87.9%.
The result for `Cc1ccc2c(n1)C(=O)C(Cl)=C(Nc1ccccc1C(=O)OC(C)(C)C)C2=O` reads 28%.
On to `COc1ccc(/C=N\NC(=O)c2cnn(CC(O)c3ccccc3)c2N)cc1OCc1ccc(Cl)cc1` (stereo not given), for which the growth was 79.1%.
Then `NC(N)=NS(=O)(=O)c1ccc(N=Nc2c(N)nn(-c3ccc([N+](=O)[O-])cc3[N+](=O)[O-])c2N)cc1`, with 99%; and `COc1ccccc1Cn1cc(C#N)c(N)c1C(=O)c1ccc(Br)cc1`, with 85.2%.
As to `CC(=C(c1ccc(OCCN2CCCC2)cc1)c1ccc(OCCN2CCCC2)cc1)c1ccc(Cl)cc1`, the growth was 37.3%.
Consider `CCN(CC)CCOc1ccc(C(=C(C)Cc2ccc(OC)cc2)c2ccc(OCCN(CC)CC)cc2)cc1`, for which the growth is 84%.
The result for `Fc1ccc(-c2cn3c(-c4c[nH]c5ccc(Br)cc45)csc3n2)cc1` reads 64.9%; that for `CC1=C(C)C(=O)C(Nc2cccc(C(=O)OC(C)(C)C)c2)=CC1=O`, 81.2%; that for `CSc1ccc(/C(=N/N=C(N)N)c2ccc(Cl)cc2)cc1`, 35.1%.
Then `O=C(/C=C/Nc1ccc(S(=O)(=O)Nc2ncccn2)cc1)c1ccc(N=Cc2c(O)[nH]c3ccccc23)cc1`, with 103%; and `N#Cc1c(-c2cccs2)cc(-c2cnccn2)nc1SCC(=O)N/N=C/c1cccs1`, with 59%.
Then `O=S(=O)(NCCCNc1nccc(-c2[nH]c(-c3ccccc3)nc2-c2ccc(F)c(O)c2)n1)c1ccccc1`, with 102%; and `CC1(C)CC[C@]2(C(=O)NCCCCCCN(CCCN)CCCN)CC[C@]3(C)C(=CC[C@@H]4[C@@]5(C)CC[C@H](O)C(C)(C)[C@@H]5CC[C@]43C)[C@@H]2C1`, with 91.8%; and `CCOC(=O)c1c(NCC(=O)Nc2cccc([N+](=O)[O-])c2)sc(C(C)=O)c1C`, with 0.605% (active).
Consider `O=c1oc2ccc(-c3ccc(F)cc3F)cc2c(=O)n1-c1ccc(Br)cc1F`, for which the growth is 73.5%.
The result for `Cc1ccc2c(n1)C(=O)C(Cl)=C(Nc1cccc(C(=O)OC(C)(C)C)c1)C2=O` reads 86.3%; that for `C/C(=C(\c1ccc(O)cc1)c1ccc(OCCN2CCCCCC2)cc1)c1ccc(Cl)cc1`, -81.2% (active).
The result for `CC1=C(C)C(=O)C(Nc2cccc(C(F)(F)F)c2)=C(Br)C1=O` reads 72.9%; that for `CC(C)C(/C=C/c1[nH]ncc1-c1cc(Cl)ccc1O)N1CCOCC1` (stereo not given), 95.9%.
The result for `Fc1cccc(Cl)c1/C=N/Nc1nc(N/N=C/c2c(F)cccc2Cl)nc(N2CCCCC2)n1` reads 13.8%; that for `COc1ccc(C2C(C#N)=C(/N=C/c3ccc(Cl)cc3)Oc3c2sc2c(C)cccc32)cc1` (stereo not given), 42.5%; that for `O=C(CCCCCCNC(=O)C(O)(O)C(F)(F)F)Nc1ccc(Cl)cc1`, 39.2%.
`O=C1C(SCc2ccccc2)=C(Cl)CN1c1ccc(Cl)cc1`: the growth was 106%.
Then `Cc1ccc(-c2nc(SCC(=O)c3ccccc3)nc(Nc3ccc(S(N)(=O)=O)cc3)c2C#N)cc1`, with 99.8%; and `O=C1C(N2CCN(c3ccccc3)CC2)=C(Cl)C(=O)c2ncccc21`, with 101%.
The result for `C#Cc1nc(C(=O)NCCCCCCC(=O)NO)cs1` reads 53.5%; that for `C[C@H](Nc1ncnc2ccc(-c3cnc(Cl)c(NS(C)(=O)=O)c3)cc12)c1ccccc1`, -34.3% (active).
For the molecule `Cc1ccc(/C=N/Nc2nc(Nc3ccccc3)nc(Nc3ccc(S(N)(=O)=O)cc3)n2)cc1`, the growth is 78.1%.
The result for `Cc1ccc(S(=O)(=O)NCCCNc2nc(Nc3ccc(N4CCN(C)CC4)cc3)nc3ccsc23)cc1` reads 78.8%; that for `CC(C)=CCC[C@](C)(O)[C@H]1CC[C@]2(C)[C@@H]1CC[C@@H]1[C@@]3(C)CC[C@H](N)C(C)(C)[C@@H]3CC[C@]12C`, 73.4%.
In the case of `NNc1nnc2nc(Nc3ccccc3)nc(Nc3ccc(S(N)(=O)=O)cc3)n12`, the growth is 99.4%.
